Screening results (PubChem BioAssay)
An excerpt weighted towards active compounds, which were near 7.8% of everything screened.
MITF inhib: MITF inhibition. TRPM1 promoter luciferase, luminescence, 24 h. inhibition, % (test concentration not listed). 37,000 tested, 0.28% active; in the data active = inhibition above about 85%; inconclusive = no clear call, values can overlap the other calls; inactive = below about 68%;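 note: human melanocyte line stably carrying TRPM1 promoter luciferase reporter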
PD-1 reversal: reversal of PD-1 mediated T-cell inhibition. primary human CD4 T cells, PD-L1 beads, CellTiter-Glo 96 h. activation, % (concentration not given with the values). 29,000 tested, under 10 active. AID 2316; call rule not given here;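 note: 0% = median vehicle wells and 100% = positive control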
NOMO-1 viab: STK33 inhibitor candidate reducing NOMO-1 cell viability; NOMO-1 AML viability, CellTiter-Glo luminescence, 72 h; inhibition, % (concentration not given with the values); 37,000 tested, 7.5% active; AID 2330; in the data active = inhibition above about 80%; inconclusive = no clear call, values can overlap the other calls
Hedgehog inh: blocks Sonic Hedgehog signaling; Shh-LIGHT2 Gli-luciferase reporter, 30 h; inhibition, % (concentration not given with the values); 22,000 tested, 2.1% active; AID 2313;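 active = mean inhibition across valid replicates above about 65%, limit read from the data; inconclusive = mean under the limit, yet half or more replicates past it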;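 note: pathway switched on by Shh-conditioned medium diluted 1 in 25 in low serum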
Numbers without * were called inactive; i = inactive; ? = inconclusive; . = no result given.

SMILES | MITF inhib | PD-1 reversal | NOMO-1 viab | Hedgehog inh
Cc1cc2ccccc2n2c(SCC(=O)NCc3ccco3)nnc12 | 26.8 | -0.1 | 111.5* | .
c1ccc2[nH]c(SCCSc3nc4ccccc4[nH]3)nc2c1 | 43.2 | 0.7 | 83.3* | .
C[C@@H]1CN([C@H](C)CO)C(=O)c2cc(NC(=O)Nc3ccc(C(F)(F)F)cc3)ccc2O[C@@H]1CN(C)Cc1ccc(Cl)c(Cl)c1 | 25.5 | -1.8 | 113.6* | 14.7
COc1ccccc1NC(=O)/C=C\c1ccco1 | -60.6 | -19.4 | 107.2* | 67.8*
CCOc1ccc(-c2nc3ccc(-c4nc5ccc(N6CCN(C)CC6)cc5[nH]4)cc3[nH]2)cc1 | 79.5 | . | 115.7* | i
CC(=O)OC[C@H]1O[C@@H](Oc2ccccc2COC(=O)C2(O)C=CCCC2=O)[C@H](OC(C)=O)[C@@H](O)[C@@H]1O (some centres not stated) | 4.1 | 0.5 | 57.5 | 15.1
C[C@@H]1CN([C@H](C)CO)C(=O)Cc2cc(NS(=O)(=O)c3ccc(F)cc3)ccc2O[C@H]1CN(C)Cc1ccc(Cl)c(Cl)c1 | 11.7 | . | 101.6* | 13.2
C[C@@H]1CN([C@@H](C)CO)C(=O)c2cc(NC(=O)Nc3ccc(F)cc3)ccc2O[C@H]1CN(C)Cc1ccc(Cl)c(Cl)c1 | 40.7 | 0.1 | 124.6* | .
COc1ccc(C2(CNC(=O)c3ccc(OC)c([N+](=O)[O-])c3)CCCC2)cc1OC | 10.5 | -3.1 | 13.7 | .
CC1(C)C(=O)C=C[C@@]2(C)C1CC(=O)[C@]1(C)C2CC[C@@]2(C)[C@H](c3ccoc3)OC(=O)[C@H]3O[C@]321 (some centres not stated) | 69.2 | . | 88.2* | 23.8
CC(C)(C)C(=O)Nc1ccccc1Cc1ccccc1 | -7.8 | 0.7 | -5.8 | -15.7
C[C@@H]1CN([C@@H](C)CO)C(=O)c2cccc(NC(=O)CCCCCC(=O)Nc3ccccc3N)c2O[C@@H]1CN(C)Cc1ccccc1 | -4.4 | 2.2 | 87.7* | .
CCOc1ccc2c(c1)C(C)=CC(C)(C)N2 | -20.1 | . | 28.2 | 21.4
C[C@@H]1CN([C@H](C)CO)C(=O)Cc2cc(NS(=O)(=O)c3ccccc3)ccc2O[C@H]1CN(C)Cc1ccc(Oc2ccccc2)cc1 | 3.6 | -2.3 | 72.1 | 29.3
CNC(=O)NC(=O)CSc1nnc(-c2ccco2)o1 | 5.1 | 0.3 | -18.0 | -14.7
C[C@H]1CN([C@@H](C)CO)C(=O)Cc2cc(NC(=O)Nc3ccc(C(F)(F)F)cc3)ccc2O[C@H]1CN(C)S(=O)(=O)c1ccc(Cl)cc1 | 46.0 | -4.2 | 114.9* | ?
O=C(CSc1nc(-c2ccccc2)cc(C(F)(F)F)n1)Nc1ccc2c(c1)CCC2 | -28.2 | -0.7 | 11.9 | .
O=C(Cn1cnc2sc3c(c2c1=O)CCCC3)NCCC(=O)N1CCN(c2ccc(F)cc2)CC1 | 1.6 | 1.0 | -0.4 | 21.1
OCCCn1c(-c2ccccc2)cn2c3ccccc3nc12 | 97.7* | . | -8.2 | .
NC(=NCc1ccc(Cl)cc1Cl)NC(=O)c1nc(Cl)c(N)nc1N | -1.8 | . | 120.4* | 57.6
C[C@H](CO)N1C[C@H](C)[C@H](CN(C)Cc2ccc(-c3ccccc3)cc2)Oc2ccc(NC(=O)Nc3ccc(F)cc3)cc2C1=O | 0.7 | 0.5 | 104.1* | .
Cc1cc(Cl)ccc1NC(=O)CN(C)S(=O)(=O)c1ccc(F)cc1 | -5.3 | 0.2 | -5.5 | .
Cc1cccc2c(C(=O)NCCc3ccc(S(N)(=O)=O)cc3)cc(-c3ccccc3Cl)nc12 | -4.2 | . | 20.1 | .
C/C=C(/C)C(=O)O[C@H]1[C@H](OC(=O)/C=C/c2ccccc2)[C@@]23C(CC1(C)C)[C@]1(CCC4[C@@]5(C)CC[C@H](O[C@@H]6O[C@H](C(=O)O)[C@@H](O)[C@H](O[C@@H]7O[C@H](CO)[C@H](O)[C@H](O)[C@H]7O[C@@H]7O[C@@H](C)[C@H](O)[C@@H](O)[C@H]7O[C@@H]7OC[C@](O)(CO)[C@H]7O)[C@H]6O[C@@H]6O[C@H](CO)[C@H](O)[C@H](O)[C@H]6O)C(C)(C)C5CC[C@@]4(C)[C@]1(C)C[C@H]2O)O[C@H]3O (some centres not stated) | 90.4* | -14.7 | 120.3* | 87.8*
N#Cc1c(-c2cccs2)c2c([nH]c1=S)CCCC2 | 2.8 | 0.8 | 36.3 | .
SMILES | MITF inhib | PD-1 reversal | NOMO-1 viab | Hedgehog inh
CCOc1ccc2c(c1)-c1c(ssc1=S)C(C)(C)N2C | 13.2 | -1.7 | 86.3* | 0.7
C=C(C)C(=O)O[C@H]1[C@H]2C(=C)C(=O)O[C@@H]2C[C@@H](C)/C=C/C(=O)[C@](C)(O)[C@@H]1OC(=O)C(=C)C | ? | -10.8 | 107.5* | 3.3
O=c1cc(N2CCOCC2)oc2c(-c3ccccc3)cccc12 | 36.3 | -15.8 | 124.8* | 70.7*
c1coc(-c2nn3c(C4COc5ccccc5O4)nnc3s2)c1 (configuration not stated) | -26.5 | -1.3 | 16.3 | .
C[C@@H]1CN([C@@H](C)CO)C(=O)c2cc(NC(=O)Nc3ccccc3)ccc2O[C@@H]1CN(C)Cc1ccncc1 | 1.1 | -0.4 | 4.1 | .
COc1ccc(S(=O)(=O)Nc2cccc3c2O[C@@H](CN(C)C(=O)Nc2ccc(F)cc2)[C@@H](C)CN([C@H](C)CO)C3=O)cc1 | 14.1 | -3.6 | 110.6* | 1.4
C[C@@H]1CN([C@H](C)CO)C(=O)Cc2cc(NS(=O)(=O)c3ccc(F)cc3)ccc2O[C@H]1CN(C)Cc1ccc(-c2ccccc2)cc1 | 11.9 | -3.1 | 89.5* | -17.9
COc1ccc(NC(=O)Nc2ccc3c(c2)C(=O)N([C@H](C)CO)C[C@H](C)[C@H](CN(C)Cc2ccncc2)O3)cc1 | 3.9 | 0.2 | 93.6* | -12.8
C=C1C(=O)O[C@H]2C1[C@H](OC(=O)/C(C)=C/CO)C/C(C)=C\CC[C@@]1(CO)OC21 (some centres not stated) | 25.9 | -15.0 | 93.2* | 4.2
C[C@H]1CN([C@@H](C)CO)C(=O)c2cccc(NC(=O)CCCCCC(=O)Nc3ccccc3N)c2O[C@@H]1CN(C)Cc1ccncc1 | -35.5 | 1.4 | 13.1 | .
C[C@H]1CN([C@@H](C)CO)C(=O)Cc2cc(NC(=O)CCCCCC(=O)Nc3ccccc3N)ccc2O[C@@H]1CN(C)CC1CCCCC1 | -10.6 | 0.1 | 102.0* | .
O=C(NCC[n+]1ccc2ccccc2c1)c1ccccc1 | 0.9 | 0.0 | 44.1 | -26.3
Cc1ccc(C(O)(COC(=O)C(C)C)COC(=O)C(C)C)c(O)c1 | -13.6 | -12.2 | 117.5* | -21.6
COc1ccc(CN(C)C[C@@H]2Oc3ccc(NS(=O)(=O)c4ccc(OC)cc4)cc3CC(=O)N([C@H](C)CO)C[C@H]2C)cc1 | 4.5 | -1.8 | 11.1 | 2.8
CC(=O)c1ccc(OC(=O)CCCN2C(=O)c3ccccc3C2=O)cc1 | -14.4 | . | -9.1 | .
C/C=C/C(O)C(C)CC(C)C(OC(=O)CCC(=O)O)C(C)/C=C/C=C/C=C(\C)C(=O)O (configuration not stated) | 25.2 | -2.7 | ? | 8.2
